Reference: PubChem BioAssay AID588342 (National Center for Advancing Translational Sciences (NCATS), 2011)
Among all 360,000 compounds or so, about 25,000 (6.9%) were called active. A call without a number means that no potency is given here. Roughly 9% stayed inconclusive and do not appear here. Calls come from the whole dose curve; as a rule, active = well fitted inhibition curve with a large enough effect; inconclusive = small, poorly fitted or top-dose-only effect; inactive = flat fitted curve, though single readings scatter. Only a selection was taken, and actives are over-represented in it overall.
Note: nearly all actives have a fitted effect of over 55% in size.
Potency is the fitted concentration of half-maximal effect.

What follows are molecules tested against Luciferin 4-monooxygenase (Photinus pyralis) (UniProt P08659) (assay: qHTS profiling assay for firefly luciferase inhibitor/activator using purifed enzyme and Km concentrations of substrates (counterscreen for miR-21 project)). Settings: purified FLuc, luminescence inhibition; series mostly up to 57.5 µM.
Sequence of Luciferin 4-monooxygenase (Photinus pyralis) (P08659 whole entry, looked up): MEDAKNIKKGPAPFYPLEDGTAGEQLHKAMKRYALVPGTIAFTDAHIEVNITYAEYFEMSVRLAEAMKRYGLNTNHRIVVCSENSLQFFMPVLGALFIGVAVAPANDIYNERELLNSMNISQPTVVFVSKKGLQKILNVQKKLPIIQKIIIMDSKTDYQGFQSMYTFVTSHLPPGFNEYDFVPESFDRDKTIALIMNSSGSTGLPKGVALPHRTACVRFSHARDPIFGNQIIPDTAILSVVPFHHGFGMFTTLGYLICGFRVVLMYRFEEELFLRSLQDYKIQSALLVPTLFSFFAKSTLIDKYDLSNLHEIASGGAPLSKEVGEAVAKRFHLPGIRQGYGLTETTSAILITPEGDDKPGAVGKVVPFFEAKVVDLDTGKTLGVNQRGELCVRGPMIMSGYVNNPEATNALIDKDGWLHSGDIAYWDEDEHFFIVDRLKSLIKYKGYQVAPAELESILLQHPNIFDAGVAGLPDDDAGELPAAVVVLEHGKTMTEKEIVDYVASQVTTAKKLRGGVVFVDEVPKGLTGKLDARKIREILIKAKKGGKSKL
Method in brief: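 Purified P. pyralis luciferase (10nM final) with 10uM D-luciferin and 10uM ATP (Km levels) in 50mM Tris acetate pH 7.5, 10mM Mg acetate, 0.01% Tween-20, 0.05% BSA; qHTS 6-point titration, ~60 µM downward; luminescence read.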
With `Cc1ccc(Cl)cc1N1CCN(C(=O)c2cnc3c(-c4ccc(F)cc4)c(C)nn3c2C)CC1` the Potency was “inactive”.
In the case of `CC(OC(=O)/C=C/c1ccccc1)C(=O)NC1CCCCC1C` (centres undefined), the Potency is reported as “inactive”.
`COc1ccccc1CNc1nc2ccc(Cl)cc2n2cnnc12` was tested, and the Potency was “inactive”.
For `CCc1nn(CC(=O)Nc2cccc(C)c2C)c(=O)c2cc3sccc3n12`, the Potency was “inactive”.
For `COc1cccc(OCC(O)CNC(=O)c2oc3c(C)c(C)ccc3c2C)c1` (centres undefined), the Potency was “inactive”.
`CC(C)CN(C(=O)CSc1nncn1C)C1CCS(=O)(=O)C1` (centres undefined) was tested, and the Potency was “inactive”.
With `CCc1cccc(C)c1NS(=O)(=O)c1ccc(-c2cc(C)no2)s1` the Potency was “inactive”.
`CC[n+]1c(C)n(-c2ccccc2)c2ccc(NC(C)=O)cc21` was tested, and the Potency was “inactive”.
For `CCn1cc(C(=O)N(C)Cc2ccccc2)c(=O)c2cc(S(=O)(=O)N3CCCCCC3)ccc21`, the Potency was “inactive”.
`Cc1ccc(-n2c(SCC(=O)N3c4ccccc4Sc4ccccc43)nnc2-c2ccncc2)cc1` was tested, and the Potency was “inactive”.
`Cc1ccc(OC(=O)c2c(C)nn(-c3ccccc3)c2C)cc1` was tested, and the Potency was 13.5 µM (active).
With `Cc1ccc(-c2cnc(NCc3ccc(C(C)C)cc3)n2C)cc1` the Potency was “inactive”.
`CCCN(CC1CC1)C(=S)NC(=O)c1ccccc1Br` was tested, and the Potency was “inactive”.
In the case of `Cc1cccc(NC(=O)CSc2nc3c(c(=O)[nH]2)CCCC3)c1C`, the Potency is reported as “inactive”.
`Cc1occc1-c1nnc(SCC(=O)NC2(C#N)CCCC2)n1C` was tested, and the Potency was “inactive”.
In the case of `Cc1cc(C)nc(NS(=O)(=O)c2ccc(NC(=O)c3cc(=O)c4ccc(C)c(C)c4o3)cc2)n1`, the Potency is reported as “inactive”.
With `COc1c(O)cc2oc(-c3ccc(O)c(O)c3)cc(=O)c2c1O` the Potency was 19 µM (active).
With `Cc1ccc2nc(COc3ccccc3NC(=O)Nc3ccc(F)c(Cl)c3)cc(=O)n2c1` the Potency was “inactive”.
For `COc1cccc(C(=O)Nc2ccc3nc4n(c(=O)c3c2)CCCCC4)c1`, the Potency was 16.9 µM (active).
In the case of `O=C(O)c1ccccc1NC(=O)c1ccccc1-c1ccccc1C(=O)O`, the Potency is reported as “inactive”.
In the case of `O=C(CN1CCN(c2ccccn2)CC1)N1CCc2ccccc21`, the Potency is reported as “inactive”.
For `CCCc1nc2ccccc2c(=O)n1NC(=O)c1c(O)c2ccccc2[nH]c1=O`, the Potency was “inactive”.
`CCOC(=O)N1CCc2c(sc3c2C(=O)NC(c2ccccc2F)N3)C1` (centres undefined) was tested, and the Potency was “inactive”.
With `CCCC(=O)Nc1ccc2c(c1)nc(CCNC(=O)c1ccco1)n2C` the Potency was “inactive”.
`O=C(C1CC1)N1CCc2cc(Br)cc(S(=O)(=O)N3CCN(c4ccccc4F)CC3)c21` was tested, and the Potency was “inactive”.
For `Cc1csc(=O)n1CCC(=O)OCC(=O)NNC(=O)c1ccc(Br)cc1`, the Potency was “inactive”.
With `COc1ccc(CCC(=O)NCCc2csc(-c3ccc(Cl)cc3)n2)cc1` the Potency was “inactive”.
In the case of `Cc1ccccc1-c1nc(CS(=O)(=O)CC(=O)Nc2cc(Cl)cc(Cl)c2)c(C)o1`, the Potency is reported as “inactive”.
In the case of `COc1ccc(-c2cn3nc(N4CCC(C(=O)Nc5cccc(C)c5C)CC4)sc3n2)cc1`, the Potency is reported as “inactive”.
`Cc1ccc(CNC(=O)CSC2=Nc3ccccc3C3=NC(C)C(=O)N23)cc1` (centres undefined) was tested, and the Potency was “inactive”.
For `COc1ccc(C(=O)N[C@H](C(=O)NCc2ccccc2)C(C)C)cc1`, the Potency was “inactive”.
In the case of `COc1ccc(NS(=O)(=O)c2cc3c4c(c2)CC(=O)N4CCC3)cc1Cl`, the Potency is reported as “inactive”.
With `O=C(Nc1ccc(NC(=O)c2ccccc2F)cc1)c1ccccc1F` the Potency was “inactive”.
With `CN1CCNC(=O)C1CC(=O)N1CC=C(c2ccc(F)cc2)CC1` (centres undefined) the Potency was “inactive”.
`O=C(NCc1cccs1)c1ccc2c(c1)ncn2C1CCCC1` was tested, and the Potency was 19 µM (active).
In the case of `CC(=O)c1c(C)[nH]c(C(=O)OCC(=O)Nc2c(C)n(C)n(-c3ccccc3)c2=O)c1C`, the Potency is reported as “inactive”.
In the case of `C[C@@H]1O[C@@H](OC[C@H]2O[C@@H](Oc3c(-c4ccc(O)cc4)oc4cc(O)cc(O)c4c3=O)[C@H](O)[C@@H](O)[C@@H]2O)[C@H](O)[C@H](O)[C@H]1O`, the Potency is reported as “inactive”.
With `CCOc1ccc(NC(=O)CN(C)C(=O)Cn2c(=O)cnc3ccccc32)cc1OCC` the Potency was “inactive”.
For `CN(C)c1ccnc2sc(C(=O)c3ccccc3)c(N)c12`, the Potency was 5.36 µM (active).
For `COc1ccc2c(Cl)c(C(=O)NCc3ccco3)sc2c1`, the Potency was 10.7 µM (active).
For `CCOc1ccc(S(=O)(=O)Nc2ccc(S(=O)(=O)Nc3cc(OC)ccc3OC)cc2)cc1`, the Potency was “inactive”.
`C=CCn1c(SCC(=O)NC(=O)Cc2ccccc2)nc2ccccc2c1=O` was tested, and the Potency was “inactive”.
With `CCN(Cc1ccccc1)C(=O)CCS(=O)(=O)c1ccc2c(c1)oc(=O)n2C` the Potency was “inactive”.
`CC1CCCCN1S(=O)(=O)c1ccc(F)c(C(=O)Nc2ccccc2C(F)(F)F)c1` (centres undefined) was tested, and the Potency was “inactive”.
For `COc1ccccc1NC(=O)c1cc(S(=O)(=O)NCCc2ccccc2)ccc1F`, the Potency was “inactive”.
With `C/C(=N\NC(=O)c1cc2c(s1)CCC(C)C2)c1cccnc1` (centres undefined) the Potency was 16.9 µM (active).
For `CN(C)c1ccc(-c2nnc(-c3cccnc3)o2)cc1`, the Potency was 9.53 µM (active).
For `O=c1c2ccccc2c(-c2ccc(F)cc2)nn1-c1ccc(C(F)(F)F)cc1`, the Potency was “inactive”.
With `O=C(CSc1ccccc1)Nc1cccc(S(=O)(=O)N2CCOCC2)c1` the Potency was “inactive”.
In the case of `CCOc1ccc(NC(=O)N(CCC(C)C)C(C)c2ccco2)cc1` (centres undefined), the Potency is reported as “inactive”.
In the case of `COc1ccc(Cn2c(=O)n(-c3ccccc3C)c(=O)c3c4c(sc32)CN(C(C)=O)CC4)cc1`, the Potency is reported as “inactive”.
`COc1ccc(C(=O)OCC(=O)NC(=O)CCSc2ccccc2)cc1` was tested, and the Potency was “inactive”.
`CCCOc1ccccc1-c1nc(SCCC(=O)O)n[nH]1` was tested, and the Potency was “inactive”.
`CC(C)(C)C1CCc2c(sc3nc(SCC(N)=O)nc(N)c23)C1` (centres undefined) was tested, and the Potency was 4.78 µM (active).
`COc1cccc(NCCC(=O)c2cccc([N+](=O)[O-])c2)c1` was tested, and the Potency was 15.1 µM (active).
With `Cn1c(N)c(C(=O)COC(=O)COc2ccc(Cl)cc2)c(=O)n(C)c1=O` the Potency was “inactive”.
`N#Cc1ccccc1NC(=O)c1cccc(COc2ccc(Cl)cc2Cl)c1` was tested, and the Potency was 13.5 µM (active).
`Cc1nn(-c2ccccc2)c(CC(C)(C)C(=O)O)c1C(=O)O` was tested, and the Potency was “inactive”.
For `O=C1OC(C(=O)Nc2cccc(Br)c2)Cc2ccccc21` (centres undefined), the Potency was “inactive”.
`CN1c2ccc(Cl)cc2-c2nc(SCC(=O)Nc3cc(F)ccc3F)ncc2S1(=O)=O` was tested, and the Potency was “inactive”.
For `CC1CCCCN1CC(=O)N1CCCc2c1c(=O)oc1ccc(OCc3ccccc3)cc21` (centres undefined), the Potency was “inactive”.
In the case of `CSc1ccc(NC(=O)Cn2nnnc2-c2ccccc2F)cc1`, the Potency is reported as “inactive”.
With `COc1ccc(/C=N/Nc2nc3ccccc3c(=O)[nH]2)cc1` the Potency was 6.01 µM (active).
`Cc1nc(-c2ccc(NC(=O)c3cccs3)cc2)cs1` was tested, and the Potency was 0.426 µM (active).
In the case of `CSc1cc(C)n(-c2ccccc2C)c(=S)c1C(C)=O`, the Potency is reported as “inactive”.
For `CCc1ccccc1NC(=O)CSc1nc(C)c(C(=O)Nc2ccccc2)c(-c2ccc(Cl)cc2)c1C#N`, the Potency was “inactive”.
In the case of `Nc1[nH]c(=S)nc2nc(-c3ccccc3)c(-c3ccccc3)nc12`, the Potency is reported as “inactive”.
In the case of `CCCCC(=O)NCc1ccc(F)cc1`, the Potency is reported as “inactive”.
For `COc1ccc(S(=O)(=O)NCc2cccn2Cc2cccc(C)c2)cc1`, the Potency was “inactive”.
With `COc1ccc(/C=C/C(=O)Nc2ccc(C)cc2)cc1S(=O)(=O)N1CCOCC1` the Potency was “inactive”.
In the case of `Cc1ccc(Nc2c(-c3ccc(Cl)cc3)nc3sccn23)c(C)c1`, the Potency is reported as “inactive”.
For `CCOc1ccc(CNC(=O)C2CCN(c3nnc(-n4cccc4CNc4ccc(C)cc4)s3)CC2)cc1OC`, the Potency was “inactive”.
For `O=C(NN=C1CCC(=NNC(=O)c2cccnc2)CC1)c1cccnc1`, the Potency was “inactive”.
In the case of `O=C(Nc1cccc2cccnc12)c1cccc(N2C(=O)CCC2=O)c1`, the Potency is reported as 13.5 µM (active).
`CC(NC(=O)Nc1cccc([N+](=O)[O-])c1)c1ccc2c(c1)OCO2` (centres undefined) was tested, and the Potency was “inactive”.
For `COc1ccc(S(=O)(=O)NCCCCOc2ccc(Cl)cc2)cc1`, the Potency was “inactive”.
With `CCOc1ccc2nc(C(=O)N3CCCC(C)C3)sc2c1` (centres undefined) the Potency was 1.69 µM (active).
With `FC(F)(F)c1cc(Nc2nc3ccccc3c3nncn23)ccc1Cl` the Potency was “inactive”.
With `O=C(Nc1ccc2c(c1)OCO2)c1cc(-c2cccc(Cl)c2)on1` the Potency was “inactive”.
For `COc1ccccc1C(=O)NCCn1cc(SCc2ccccc2Cl)c2ccccc21`, the Potency was “inactive”.
For `Cc1nc(Nc2ccc3c(c2)OCCO3)c2nnn(Cc3ccccc3Cl)c2n1`, the Potency was 26.9 µM (active).
For `O=C(c1ccccc1)N1N=C(c2ccccc2O)CC1c1ccc(Br)cc1` (centres undefined), the Potency was “inactive”.
For `Cc1cc(NC(=O)c2ccc(F)cc2)ccc1NC(=O)c1ccco1`, the Potency was 16.9 µM (active).
In the case of `C/C=N/NC(=O)CCCC(=O)N/N=C/C`, the Potency is reported as “inactive”.
In the case of `CS(=O)(=O)Nc1cccc(-c2cn3ccccc3n2)c1`, the Potency is reported as 23.9 µM (active).
In the case of `CCc1ccc2c(c1)cc(CN(C(=S)Nc1ccccc1Cl)C1CC1)c1nnnn12`, the Potency is reported as “inactive”.
In the case of `CCOc1ccc(-c2cc3c(=O)n(CC(=O)NCc4ccc(OC)cc4)ccn3n2)cc1`, the Potency is reported as “inactive”.
For `CCCOc1ccc(NC(=O)CC2C(=O)N(c3ccccc3)C(=O)N2Cc2ccco2)cc1` (centres undefined), the Potency was “inactive”.
`CCn1c(CSc2nc(C)cc(C)n2)nnc1SCC(N)=O` was tested, and the Potency was “inactive”.
With `O=C(/C=C/c1ccccc1[N+](=O)[O-])OC1CCCCC1=O` (centres undefined) the Potency was 15.1 µM (active).
In the case of `COc1ccc(NC(=O)c2sc(N)nc2-c2ccccc2)cc1`, the Potency is reported as “inactive”.
With `N#Cc1nc(-c2cccc3ccccc23)oc1N` the Potency was “inactive”.
`CCCN(CCC)CCNC(=O)c1ccc2c(c1)NC(=O)C(CS(=O)(=O)Cc1cccc(Br)c1)N2` (centres undefined) was tested, and the Potency was “inactive”.
For `CC(C)CNC(=O)/C=C/C(=O)O`, the Potency was “inactive”.
With `Cc1cc(C)n(CCNS(=O)(=O)c2ccc(Cl)cc2)n1` the Potency was “inactive”.
With `CC(=O)c1ccc(NC(=O)c2cc(-c3cccs3)on2)cc1` the Potency was “inactive”.
In the case of `CCOC(=O)c1c(C)[nH]c(CCC(=O)Nc2ccc(OC)c(OC)c2)c1C`, the Potency is reported as “inactive”.
In the case of `Cn1c2ccccc2c(=O)c2c(=O)n(Cc3ccco3)c(COc3ccccc3)nc21`, the Potency is reported as “inactive”.
For `CC1(NC(=O)CCS(=O)(=O)c2ccc(Cl)cc2)CCS(=O)(=O)C1` (centres undefined), the Potency was “inactive”.
